Reference: PubChem BioAssay AID588511 (Johns Hopkins Ion Channel Center, 2011)
Hit rate of the full screen: of about 310,000 compounds, about 3,600 (1.2%) were called active.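 The calls were made as follows: active = ratio plate-corrected score three or more library SD toward inhibition, starting fluorescence score within five deviations; inactive = the rest.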 Shown is part of a subset that was picked to be rich in actives.

These molecules were tested against Anoctamin-1 (Mus musculus) (UniProt Q8BHY3) (assay: blockers of mouse ANO1 Ca-activated Cl channel – cell-based, HTS, primary screen (AID 588511;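 as to normalized B-score (activity score, 25-100; higher = stronger inhibition): score derived from kinetic fluorescence span divided by baseline fluorescence per well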)). Conditions: HEK293 TMEM16A/YFP iodide influx fluorescence, ionomycin; at 10 µM.
Chain of Anoctamin-1 (Mus musculus) (Q8BHY3 whole entry, looked up): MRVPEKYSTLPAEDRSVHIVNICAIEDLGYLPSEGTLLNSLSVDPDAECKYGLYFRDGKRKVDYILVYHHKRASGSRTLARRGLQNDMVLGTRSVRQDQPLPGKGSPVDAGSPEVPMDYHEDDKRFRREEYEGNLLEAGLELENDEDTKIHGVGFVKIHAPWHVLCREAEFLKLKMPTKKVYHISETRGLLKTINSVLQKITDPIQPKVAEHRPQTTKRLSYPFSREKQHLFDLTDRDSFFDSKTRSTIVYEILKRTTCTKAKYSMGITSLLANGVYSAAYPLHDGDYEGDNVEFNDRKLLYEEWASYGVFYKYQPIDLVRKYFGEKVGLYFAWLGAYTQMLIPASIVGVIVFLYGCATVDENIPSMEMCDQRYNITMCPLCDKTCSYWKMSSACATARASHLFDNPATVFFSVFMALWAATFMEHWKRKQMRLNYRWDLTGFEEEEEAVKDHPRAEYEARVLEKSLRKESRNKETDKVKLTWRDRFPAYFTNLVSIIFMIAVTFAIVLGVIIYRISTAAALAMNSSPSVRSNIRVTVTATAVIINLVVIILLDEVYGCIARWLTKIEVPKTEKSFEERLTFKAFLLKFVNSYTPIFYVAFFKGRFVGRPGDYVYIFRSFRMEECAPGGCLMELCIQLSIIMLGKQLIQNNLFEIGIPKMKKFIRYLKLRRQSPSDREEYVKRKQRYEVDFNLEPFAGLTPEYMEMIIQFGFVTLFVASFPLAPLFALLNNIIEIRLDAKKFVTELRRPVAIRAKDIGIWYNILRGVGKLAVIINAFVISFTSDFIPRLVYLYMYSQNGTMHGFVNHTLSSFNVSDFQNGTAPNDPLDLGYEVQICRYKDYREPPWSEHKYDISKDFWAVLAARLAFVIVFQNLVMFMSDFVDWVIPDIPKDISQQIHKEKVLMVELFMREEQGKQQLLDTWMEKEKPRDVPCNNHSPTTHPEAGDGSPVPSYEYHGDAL

Compound | normalized B-score (activity score, 25-100; higher = stronger inhibition)
Fc1ccc(CSc2nnc(-c3cc4c(s3)-c3ccccc3CC4)o2)cc1 | 100 (active)
CC(C)Oc1ccc(/C=C(\NC(=O)/C=C/c2ccco2)C(=O)NCCc2nc3ccccc3[nH]2)cc1 | inactive
CCC(C)(C(=O)Nc1ccccc1C)N(C(=O)CNC(C)=O)c1ccc(C)cc1 (configuration not stated) | inactive
Cc1cc(C)c2c(-n3cccc3)c(C(=O)NNS(=O)(=O)c3ccc(F)cc3)sc2n1 | inactive
CNS(=O)(=O)c1cnccc1N1CCN(c2cccc(C)c2)CC1 | inactive
Oc1c(Cl)cc(Cl)c(Cl)c1Cc1c(O)c(Cl)cc(Cl)c1Cl | 100 (active)
C#CCOCCOCCOCCNc1nc(N2CCN(C(=O)CCCCCCCCCCNC(=O)Cn3cc(CCCCCN)nn3)CC2)nc(N2CCN(C(=O)CCCCCCCCCCNC(=O)[C@H](CO)n3cc(CCCSC)nn3)CC2)n1 | inactive
CCCCCCCCn1c2c(c(=N)c3c1CCC3)CCCC2 | 100 (active)
COc1ccc(-c2nnc(SCC(=O)c3ccc4c(c3)OCCO4)o2)cc1 | inactive
CN(Cc1ccccc1)C(=O)COc1ccccc1 | inactive
Cc1ccc2cc(C)c(N3CCN(c4ccc(F)cc4)CC3)nc2c1 | inactive
CC(=O)Oc1ccccc1C(=O)Nc1ncc([N+](=O)[O-])s1 | 100 (active)
O=C(Nc1ccc(NC(=O)c2ccccc2F)cc1)c1ccccc1F | inactive
CC(C)Cn1cnc2c1c(=O)n(CC(=O)NN)c(=O)n2Cc1ccccc1 | inactive
O=C(CSc1ncn[nH]1)Nc1nc(-c2cccc([N+](=O)[O-])c2)cs1 | inactive
COc1ccccc1C1C2=C(COC2=O)Nc2cc3c(cc21)OCO3 (configuration not stated) | inactive
CCOc1cc(/C=N/NC(=O)c2cccc(S(=O)(=O)N3CCOCC3)c2)ccc1OCC(=O)N(C)C | inactive
CCCN1CC=C2C(C#N)=C(N)C(C#N)(C#N)C(c3cc(OC)ccc3OC)C2C1 (configuration not stated) | inactive
O=C(NC(=S)Nc1ccc(Cl)c(C(=O)O)c1)c1cncc(Br)c1 | inactive
Cc1ccc([C@@H]2CC=C(C(=O)O)[C@H](c3cccc(Cl)c3)N2S(=O)(=O)c2ccc(C)cc2)cc1 | inactive
COc1ccc(CNC(=O)C(=O)N2CCC3(CC2)OCCN3S(=O)(=O)c2ccc(C)cc2)cc1 | inactive

Compound | normalized B-score (activity score, 25-100; higher = stronger inhibition)
COc1ccc(NC(=O)CCS(=O)(=O)c2cc3c(cc2Cl)NC(=O)CO3)cc1OC | inactive
COc1ccc2oc(C(=O)NCC(Cc3ccccc3)N(C)C)c(C)c2c1 (configuration not stated) | inactive
O=C(CSc1nc(-c2ccccc2)cs1)Nc1cccc([N+](=O)[O-])c1 | 100 (active)
O=C(CCCN1CCc2[nH]c3ccc(F)cc3c2C1)c1ccc(F)cc1 | inactive
CCOC(=O)C1=C(CN2CCc3ccccc32)NC(=O)NC1c1ccc(Cl)cc1 (configuration not stated) | inactive
COC(=O)c1ccccc1NS(=O)(=O)c1ccc2[nH]c(=O)[nH]c2c1 | inactive
CCOc1ccc(CN2CCN(Cc3c[nH]c4ccccc34)CC2)cc1 | inactive
COc1ccc(-n2c(C)cc(C(=O)CSc3nnc(-c4cccs4)o3)c2C)cc1 | 100 (active)
CCc1cc2c(NC(Cc3ccccc3)C(=O)O)ncnc2s1 (configuration not stated) | inactive
COc1ccccc1C(=O)Nc1ccccc1C(=O)Nc1ccccc1 | inactive
COc1ccc(CCNC(=O)C(=O)NCC2OCCN2S(=O)(=O)c2ccc(F)cc2)cc1OC (configuration not stated) | inactive
COc1ccc(NC(=O)C2=CC(c3ccc(OC)c(OC)c3)=NS(=O)(=O)N2C)cc1 | 25 (active)
COCCCNC(=O)c1ccc(CNS(=O)(=O)c2ccc(NC(C)=O)cc2)cc1 | inactive
Cc1ccc(C(=O)CSc2ccccc2C(=O)O)cc1 | inactive
Cc1noc(C)c1COC(=O)c1cc2ccccc2cc1O | 25 (active)
O=C(Cc1c(F)cccc1Cl)Nc1ncc([N+](=O)[O-])s1 | 100 (active)
Cc1cccc(NC(=O)CSc2nnc(CCCCCNC(=O)OC(C)(C)C)o2)c1C | inactive
COCCN(C(=O)CCC(=O)Nc1nccs1)C(C(=O)NCCC(C)C)c1ccc(F)cc1 (configuration not stated) | inactive
O=C(c1ccc(=O)oc1)N1CCC(C(O)(c2ccccc2)c2ccccc2)CC1 | inactive
Cc1nn(CC(=O)Nc2ccc(F)cc2)c(=O)c2ccccc12 | inactive
COc1cccc(C(O)c2nc3ccccc3n2C)c1 (configuration not stated) | inactive

Compound | normalized B-score (activity score, 25-100; higher = stronger inhibition)
COc1ccc(S(=O)(=O)N2CCN(C(=S)NCC3CCCO3)CC2)cc1OC (configuration not stated) | inactive
CCOC(=O)N1CCN(C(=O)c2ccc3nc4cc(Cl)ccc4c(=O)n3c2)CC1 | inactive
O=C(Cc1c(F)cccc1Cl)Nc1ccc(-n2cnnn2)cc1 | inactive
CCOC(=O)NC(=O)/C(C#N)=C\c1ccccc1 | inactive
COC(=O)c1ccc(CSc2ccccc2C)o1 | inactive
C=CCn1c(CNS(=O)(=O)c2ccc(Br)cc2)nnc1SC | inactive
Cc1noc(C)c1CSc1nc2cc(S(=O)(=O)N3CCOCC3)ccc2o1 | inactive
Cc1c(C(=O)Nc2ccccn2)oc2ccc(Br)cc12 | inactive
COc1ccc(S(=O)(=O)NCCCCOc2ccc(Cl)cc2)cc1 | 25 (active)
COc1ccc(OC)c(C2C3=C(N=c4s/c(=C\c5cccc(O)c5)c(=O)n42)c2ccccc2CC3)c1 (configuration not stated) | inactive
COc1cccc(-n2c(SCC(=O)NC3CCCCC3)nc3n[nH]c(C)c3c2=N)c1 | inactive
COc1cc(C(=O)N(C)Cc2cccc(OC)c2OC)ccc1OCC(=O)Nc1cccc(C(F)(F)F)c1 | 100 (active)
CC(C)OCCCNC(=O)c1cc(Sc2ccc(F)cc2)nc2ccccc12 | inactive
COc1cccc(C(=O)NCCS(=O)(=O)NCC2CCCO2)c1 (configuration not stated) | inactive
CCCCNC(=O)C1CCC(=O)N1CCc1ccccc1 (configuration not stated) | inactive
CCNc1nc(-c2cc3ccccc3o2)cs1 | inactive
CSc1nsc(NC(=O)Nc2ccccc2)n1 | 100 (active)
Cc1ccc(O)c(/C=N/NC(=O)COc2ccc3c(C)cc(=O)oc3c2)c1 | inactive
Cc1ccc2c(c1)N(S(=O)(=O)c1cc(-c3cc(C)no3)ccc1C)CCO2 | 25 (active)
CN(C)/N=C/c1cc(Cl)cc([N+](=O)[O-])c1O | inactive
